The text below walks through data of PubChem BioAssay (NCI).

Each structure is given as a SMILES string. The panel holds about 79,000 compounds, 15% with a hit somewhere; the sample as a whole holds those more often. Calls of active or inactive are those of the source. No stated cut-off is given here; in the data, active means growth inhibition above about 70%; inactive means the rest.

This test is described as follows: NCI Yeast Anticancer Drug Screen. Data for the mlh1 strain (AID 171).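 Further: 0% = growth of vehicle-treated control cultures of the same strain.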 As to conditions: S. cerevisiae mlh1 strain growth inhibition; at 1.2 µM; active compounds read high. In a few lines: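 Test agents were incubated with yeast bearing a defined DNA damage repair or cell cycle control alteration; values are growth inhibition normalised to vehicle-treated cultures.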
In the case of `CCCc1cc(C(=O)OCC)cc(CCC)c1O`, the growth inhibition is -4% (inactive).
As to `CC(C)[N+]([O-])(CCCNc1c2ccccc2nc2cccc([N+](=O)[O-])c12)C(C)C`, the growth inhibition was 3% (inactive).
For `COc1cc2c3c(cccc3c1)C(=O)N(CCN(C)C)C2=O`, the growth inhibition was -39% (inactive).
On to `NC(=O)NN=C(CS)CS`, for which the growth inhibition was 0% (inactive).
In the case of `Cc1ccc(NC(=O)/C(Cl)=C(\Cl)C(=O)O)cc1C`, the growth inhibition is 1% (inactive).
As for `CCN(CC)CC[n+]1ccc2c(C)c3[nH]c4ccc(O)cc4c3c(C)c2c1`, the figure is -4% (inactive); as for `CC(CC(C)(C)[N+](C)(C)C)[N+](C)(C)C` (centres undefined), -1% (inactive).
In the case of `COc1ccc(OC)c2cc3ccccc3cc12`, the growth inhibition is 14% (inactive).
In the case of `Nc1ncncc1C(C1=C(O)COC1=O)C1=C(O)COC1=O` it was 4% (inactive); in that of `CSC1=NNC(SC)=NN1`, -3% (inactive).
In the case of `Cc1c(Cl)ccc2c1S(=O)(=O)c1cccc(Cl)c1-2` it was -3% (inactive); in that of `[O-][n+]1c2ccc(O)cc2nc2ccc(Cl)cc21`, 4% (inactive); in that of `COc1ccc2ccc3ccccc3c2c1C=O`, -6% (inactive).
On to `Nc1ccc2c(c1)C(=O)c1cccc(N)c1C2=O`, for which the growth inhibition was 0% (inactive).
As to `O=C(c1ccc(Cl)cc1Cl)C(Cl)Cl`, the growth inhibition was -10% (inactive).
As for `COc1cc(C(=O)/C=C/c2ccccc2O)ccc1O`, the growth inhibition was 1% (inactive).
For `O=Cc1cccc2ccc3ccccc3c12`, the growth inhibition is 5% (inactive).
Take `O=C(Nc1ccc(Cl)cc1)OCC#CCCl`: the growth inhibition was 83% (active).
On to `Cn1ccnc1Oc1ccc(Cl)cc1`, for which the growth inhibition was -11% (inactive).
As for `c1ccc2c(c1)C(=NCCCN1CCCCCC1)c1cccn1-2`, the figure is -2% (inactive); as for `C/C(=N\O)C1CC2C=C(C#N)C1N(Cc1ccccc1)C2` (centres undefined), -3% (inactive); as for `O=[N+]([O-])C(=C(Sc1ccccc1)Sc1ccccc1)C(Cl)=C(Cl)Cl`, 8% (inactive).
Regarding `CCCCCCCCCC/C=C\C(=O)O`, the growth inhibition is -10% (inactive).
For `COc1ccc(N=C2C(=O)Nc3ccc(Br)cc32)cc1`, the growth inhibition is 6% (inactive).
As for `COc1ccccc1C(=O)OCC1CCCN2CCCCC12` (centres undefined), the figure is 23% (inactive).
In the case of `CC(C)(Br)C(=O)/C=C/c1ccc(Cl)c(Cl)c1`, the growth inhibition was -2% (inactive).
Take `Nc1ccccc1CC(O)C(=O)O` (centres undefined): the growth inhibition was 2% (inactive).
For `CC(=O)N/N=C/C(C)(C)C(C)(C)/C=N/NC(C)=O`, the growth inhibition was -7% (inactive).
On to `CN(C)c1nc2sc3c(c2c(=O)o1)CCCC3`, for which the growth inhibition is -3% (inactive).
`CC(C)OC(=O)Oc1ccccc1OC(=O)OC(C)C`: the growth inhibition was 0% (inactive).
In the case of `Cc1ccc(N)c(S)c1` it was -19% (inactive); in that of `O=C(O)c1ccccc1NC(=S)c1ccccc1`, 3% (inactive); in that of `COC(=O)c1ccc(NCC2=CC(=O)C=CC2=O)cc1O`, 17% (inactive).
As for `NC(N)=N/N=C\c1c2ccccc2cc2ccccc12`, the growth inhibition is -61% (inactive).
For `COC(=O)CSSCc1ccc([N+](=O)[O-])cc1`, the growth inhibition was -4% (inactive).
In the case of `CCS(=O)(=O)c1ccc(/C=C/C=N/NC(=S)NCC(C)C)cc1`, the growth inhibition is 4% (inactive).
With `N#CC(C(=O)Nc1ccccc1)C1=C(Cl)C(=O)c2ccccc2C1=O` (centres undefined), the growth inhibition is -3% (inactive).
As for `C[C@H](CCC(=O)NN)[C@H]1CC[C@H]2[C@@H]3CC[C@@H]4C[C@H](O)CC[C@]4(C)[C@H]3CC[C@]12C`, the figure is 3% (inactive).
With `CC[n+]1ccc2c(C)c3[nH]c4ccc(O)cc4c3c(C)c2c1`, the growth inhibition was 0% (inactive).
